High-throughput results from PubChem BioAssay.
Phagocytosis inh – inhibitors of macrophage phagocytosis | J774A.1 macrophage IgG-bead phagocytosis, imaging | inhibition, % at 5 µM | 110,000 compounds, 0.07% hits | AID 1029;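 active means inhibition above the mean of the plate negative controls plus 5 SD, cut at about 13% in these data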;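 further: phagocytic index as fraction of beads internalized from green versus red external bead signal; plate controls were DMSO negative control for no effect and cytochalasin-D positive control for full effect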
GALR2 antag – blocks the human galanin receptor 2. inhibition, % at 4 µM. GALR2-expressing cells, antagonist mode. 140,000 compounds, 0.39% hits. AID 828. O43603;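 further: cells stimulated with galanin 1-16 at roughly its EC80; 0% = agonist challenge control and 100% = basal control without agonist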
S1P2 blocker – S1P2 (human) receptor antagonism; O95136; cell-based S1P2 antagonist assay, inhibition at 5 uM; inhibition, % at 5 µM; 97,000 compounds, 0.21% hits; AID 736; in the data active means inhibition above about 45%;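 further: CRE beta-lactamase reporter cells expressing human S1P2 stimulated with S1P; 0% = agonist at EC80 alone and 100% = agonist plus reference antagonist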
Target sequence (O95136 whole entry, looked up): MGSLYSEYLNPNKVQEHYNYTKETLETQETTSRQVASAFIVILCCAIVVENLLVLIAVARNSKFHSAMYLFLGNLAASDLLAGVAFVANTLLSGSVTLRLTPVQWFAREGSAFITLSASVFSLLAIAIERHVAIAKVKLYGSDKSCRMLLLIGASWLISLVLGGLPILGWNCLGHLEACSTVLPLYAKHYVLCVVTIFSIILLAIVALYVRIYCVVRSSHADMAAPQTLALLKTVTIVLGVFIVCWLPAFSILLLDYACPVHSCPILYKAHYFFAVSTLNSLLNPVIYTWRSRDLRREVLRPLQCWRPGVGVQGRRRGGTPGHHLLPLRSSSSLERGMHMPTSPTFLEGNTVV
S1P2 ag – activates the human S1P2 receptor; O95136; S1P2-expressing cell line, agonist reporter read-out; activation, % at 4.5 µM; 97,000 compounds, 0.46% hits; in the data active means activation above about 16%;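 further: 0% = vehicle low control and 100% = maximal reference agonist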
GALR2 ag – GALR2 (human) receptor agonism | O43603 | GALR2-expressing cells, agonist activation read-out | activation, % (test concentration not listed) | 140,000 compounds, 0.48% hits | AID 803; in the data active means activation above about 5%, passing the limit was not always enough;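 further: 0% = vehicle buffer wells and 100% = reference agonist at full effect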
GALR2 blk conf – confirmation of human galanin receptor 2 (GALR2) antagonists; shares compounds with GALR2 antag; GALR2-expressing cells, antagonist mode, inhibition; 480 compounds, 60% hits; inhibition, % at 4 µM;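 further: cells stimulated with galanin at about its EC80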
BLA inh counter – counter-screen for GALR2 antagonists: beta-lactamase reporter inhibitors | CHO NFAT-BLA reporter, beta-lactamase FRET, thapsigargin-stimulated | inhibition, % at 4.2 µM | 480 compounds, 36% hits | shares compounds with GALR2 antag;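 active means inhibition above the mean inhibition across tested compounds plus 3 SD, cut at about 27% in these data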;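 further: 0% = 500 nM thapsigargin stimulated wells and 100% = unstimulated BSA only wells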
* marks the source's active call; other numbers are inactive results; . = no result shown. Compounds with a hit are over-represented: about 1.3% of the library has one in this group of screens. Unless noted, no stated cut-off is given here; in the data, active means inhibition above about 27%; inactive means the rest.

SMILES	Phagocytosis inh	GALR2 antag	S1P2 blocker	S1P2 ag	GALR2 ag	GALR2 blk conf	BLA inh counter
CCCCn1c(=O)c(CCC(=O)OCC(=O)Nc2ccc(F)c(Cl)c2)nc2ccccc21	-7	-12	.	.	-1	.	.
CCCc1cc2c(cc1NC(=O)c1ccc(C)cc1)OCO2	.	1	-11	-4	-3	.	.
O=C1c2cccc3c([N+](=O)[O-])ccc(c23)C(=O)N1c1nccs1	0	50*	51*	-10	2	55*	35*
Cc1nn(C)cc1C(C(=O)NC1CCCCC1)N(C(=O)Cc1cccs1)c1ccc(Cl)cc1 (stereo not given)	-6	13	.	.	-1	.	.
O=C(N/N=C/C(Br)=C\c1ccccc1)c1n[nH]c2c1CCC2	0	33*	-8	-2	3	38*	61*
CCC1(C(=O)OC)NC(c2ccco2)C2C(=O)N(c3ccc(C)cc3)C(=O)C21 (stereo not given)	-2	30*	0	-5	-3	7	2
Cc1cccc(S(=O)(=O)C(C#N)c2nc3ccccc3nc2N2CC(C)OC(C)C2)c1 (stereo not given)	-1	28*	17	-6	0	2	-1
CCOC(=O)c1cnn(-c2nc3c(C)cccc3s2)c1C(F)(F)F	0	5	-14	0	-2	.	.
Cc1cccc(CSc2cccc3cccnc23)c1	.	29*	29	-5	-1	24	19
COc1ccc(NC(=O)/C(Cl)=C(/Cl)S(=O)(=O)Cc2ccccc2)cn1	.	82*	104*	-10	-2	92*	92*
O=C(OCn1ncc(Cl)c(Cl)c1=O)c1cccc(C(F)(F)F)c1	.	46*	30	1	-1	66*	43*
NC(=O)C1CCN(C2=C(Cl)C(=O)c3ccccc3C2=O)CC1	.	34*	45	-7	0	50*	37*
Cc1cc(C)cc(NC(=S)NCCN2CCOCC2)c1	.	3	11	-2	-1	.	.
Cc1nc2sccn2c1-c1csc(NCc2ccccc2)n1	.	27*	41	-7	-2	24	-1
CN(C)c1ccc(CC(=O)c2nc3ccccc3s2)cc1	.	-2	.	.	0	.	.
CCC(C)C1NC(=S)N(C2CCCCC2)C1=O (stereo not given)	.	9	-19	-4	0	.	.
O=C(C1=C(O)C(=O)N(Cc2ccco2)C1c1cccs1)c1cccs1 (stereo not given)	10	-5	.	.	1	.	.
O=C(COC(=O)C1CC2C=CC1C2)NCc1ccccc1Cl (stereo not given)	-1	-4	.	.	-1	.	.
Cc1csc(NC(=O)CSc2nnc(NC(=O)COc3ccccc3)s2)n1	1	4	.	.	-1	.	.
CC(C)OCCCNc1ncnc2c1[nH]c1ccccc12	-6	39*	37	-14	-4	37*	13
COc1ccccc1-c1nn2c(-c3ccccc3Cl)nnc2s1	-1	.	.	.	.	.	.
O=C(c1ccccc1)N1CCN(Cc2ccccc2)CC1	.	11	-7	-2	0	.	.
Cc1ccc2[nH]c3c(N4CCc5ccccc5C4)ncnc3c2c1	.	54*	83*	-9	-1	52*	16
COc1ccc(OC)c(NC=C2C(=O)OC3(CCCCC3)OC2=O)c1	.	50*	-13	-3	0	5	5
COc1ccc2cc(C(=O)NCc3ccco3)c(=O)oc2c1	0	-9	-9	-2	1	.	.
SMILES	Phagocytosis inh	GALR2 antag	S1P2 blocker	S1P2 ag	GALR2 ag	GALR2 blk conf	BLA inh counter
COc1cc(Nc2cc(C)nc3ncnn23)cc(OC)c1	0	30*	.	.	-2	4	5
CCCSc1nnc(NC(=O)c2sc3nc(-c4cccs4)ccc3c2N)s1	-1	38*	55*	-12	-4	21	34*
CCOc1ccc2c(c1)C(C)=CC(C)(C)N2C(=O)Nc1ccccc1	0	29*	5	1	-1	8	5
CCC(NC(=O)Nc1nnc(C(F)(F)F)s1)(C(F)(F)F)C(F)(F)F	-5	59*	75*	-5	4	39*	16
Cc1c(C(=O)Nc2ccncc2)sc2nc(-c3ccccc3)cn12	-1	28*	.	.	0	17	8
Cc1ccccc1CS(=O)(=O)c1nnc([C@H](Cc2ccccc2)NC(=O)OC(C)(C)C)o1	1	28*	24	-5	3	33*	56*
Cc1cc(OC(=O)C(c2ccccc2)c2ccccc2)c([N+](=O)[O-])c(=O)[nH]1	2	4	.	.	1	.	.
N#Cc1ccc(Cl)cc1NC(=O)COC(=O)[C@H](CCC(N)=O)NC(=O)c1ccc(F)cc1	8	11	.	.	-2	.	.
CCCCN1C(=O)Cc2c1nc(N)c1c(N)nc(N(CCC)CCC)c(C#N)c21	1	1	1	0	1	.	.
O=C1c2cccc3c([N+](=O)[O-])ccc(c23)C(=O)N1c1ccccn1	0	34*	67*	-8	2	49*	44*
CCCCCCN1C(=O)C(O)=C(C(C)=O)C1c1ccc(Cl)cc1 (stereo not given)	-2	5	.	.	-3	.	.
CC(=O)Nc1ccc(S(C)(=O)=O)c(C)c1	.	6	.	.	0	.	.
COc1ccc(-c2nc3ccccc3c(=O)n2NC(=O)c2cccnc2Cl)cc1OC	-4	10	.	.	-1	.	.
Cc1ccc(S(=O)(=O)/C(C#N)=C/c2c(N3CC(C)OC(C)C3)nc3c(C)cccn3c2=O)cc1 (stereo not given)	-2	-13	-14	4	1	.	.
O=C(CCC1CCCC1)N1CCC(N2CCCCCC2)CC1	-6	-6	.	.	-1	.	.
CCOC(=O)c1[nH]c2ccc(F)cc2c1NC(=O)C1=COCCO1	-1	8	8	-1	0	.	.
CCCCOc1ccccc1C1C(C(=O)OC)=C(C)N(C)C(C)=C1C(=O)OC	.	-1	-20	-1	-2	.	.
CC(/C=N/NC(=O)c1n[nH]c2c1CCC2)=C\c1ccccc1	7	21	0	-3	2	.	.
CC(C)c1ccc(Nc2cnn(C34CC5CC(CC(CC(=O)O)(C5)C3)C4)c(=O)c2Cl)cc1	.	-10	-4	-7	-2	.	.
COc1cccc(CN2C(=O)c3cccc(N)c3C2=O)c1	-1	31*	.	.	2	8	12
C/C(=N\Nc1ccc([N+](=O)[O-])cc1)c1cccc(N)c1	.	30*	14	-8	-2	31*	16
CC(C)(C)C(=O)/C(=C\c1ccc([N+](=O)[O-])cc1)n1cncn1	.	56*	66*	-9	1	73*	57*
O=C(Cc1cccs1)Nc1cccc(-c2nc3cc4ccccc4cc3[nH]2)c1	1	28*	.	.	0	30*	10
COc1ccc(O)c(/C=N/NC(=S)Nc2cccc(S(=O)(=O)N(C)C)c2)c1	3	35*	.	.	-1	21	13
